SMILES strings stand for the structures.

One assay deals with T1, Tyrosyl-tRNA synthetase, putative (Trypanosoma cruzi (strain CL Brener)) (UniProt Q4DSP6).
T1 sequence (whole entry): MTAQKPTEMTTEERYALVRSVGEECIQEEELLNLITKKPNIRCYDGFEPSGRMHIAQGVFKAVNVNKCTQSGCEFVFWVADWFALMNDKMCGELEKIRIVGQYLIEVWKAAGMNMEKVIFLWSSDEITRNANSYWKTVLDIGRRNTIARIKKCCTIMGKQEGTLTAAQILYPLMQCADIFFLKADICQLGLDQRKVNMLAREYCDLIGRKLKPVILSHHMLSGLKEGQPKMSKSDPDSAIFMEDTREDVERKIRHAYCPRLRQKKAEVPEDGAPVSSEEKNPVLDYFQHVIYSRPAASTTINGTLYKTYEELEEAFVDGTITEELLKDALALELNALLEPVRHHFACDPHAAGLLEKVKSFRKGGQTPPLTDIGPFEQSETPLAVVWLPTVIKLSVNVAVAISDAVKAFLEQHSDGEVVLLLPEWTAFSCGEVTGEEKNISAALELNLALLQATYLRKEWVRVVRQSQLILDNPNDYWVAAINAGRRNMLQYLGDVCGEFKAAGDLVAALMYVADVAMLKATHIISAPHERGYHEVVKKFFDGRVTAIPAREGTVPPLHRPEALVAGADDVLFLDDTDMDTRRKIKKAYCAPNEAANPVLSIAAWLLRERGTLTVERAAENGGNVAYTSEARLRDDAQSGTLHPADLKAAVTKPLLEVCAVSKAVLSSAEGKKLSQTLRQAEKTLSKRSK
As to the kind of experiment: Trypanosoma cruzi tyrosyl tRNA synthetase (TcYRS) _High Tyrosine SOP. The class given is functional. On the set-up: scale not given: in the data most compounds retested in dose-response had high values. The settings on record: 30 µM.
For `Cc1ccc2c(c1)CN(C(=O)C1CCCCC1)C(CN(C)C)CO2` (stereo not given), the Percent Effect is 3.23%.

`O=C(O)c1cc2c(nc1O)CC(c1cccs1)CC2=O` (stereo not given): the Percent Effect is 2.12%.

With `Cc1nc(N2CCCC2)nc2c1CCN(C(=O)C1CCCC1)CC2`, the Percent Effect came to 9.52%.

`Cc1ccc(CC(=O)NCCCNS(C)(=O)=O)cc1`: the Percent Effect amounted to 6.25%.

For the compound `CSCC(CCO)NC(=O)Nc1cc(C)ccc1C` (stereo not given), the Percent Effect stood at 1.07%.

`COC(=O)c1sccc1S(=O)(=O)N1CCC(Oc2ncccc2Cl)CC1`: the Percent Effect was -19.4%.

In the case of `Cc1cc(-c2cnn(CCNC(=O)C3CCCO3)c2C2CC2)on1` (stereo not given), the Percent Effect amounted to 2.15%.

For the compound `Cc1ccc(NS(=O)(=O)CC2=NC(=O)n3cccc3C2=O)cc1`, the Percent Effect was -10.6%.

`CCS(=O)(=O)N1CCc2ccc(NC(=O)Nc3ccc(F)cc3F)cc21`: the Percent Effect was -2.12%.

For `Cc1csc(C2CCCN(C(=O)c3cnc[nH]3)C2)n1` (stereo not given), the Percent Effect stood at 5.42%.

For `O=C(c1ccc[nH]1)N1CCc2c(COCC3CC3)cncc2C1`, the Percent Effect was 3.24%.

`CC(C)c1nn(C)c(N(C)C)c1CNCc1ccccc1CN(C)C`: the Percent Effect came out at 0.49%.

With `c1ccc(-c2noc(CN3CCC(c4ccn[nH]4)CC3)n2)cc1`, the Percent Effect is 4.76%.

Turning to `Cc1ccc(C)c(NC(=O)N(C)Cc2cnn(C)c2)c1`, the Percent Effect was determined as 7.39%.

For `COc1ccc(CN(Cc2cncn2C)CC2CCCO2)cc1OC` (stereo not given), the Percent Effect came to 5.38%.

As for `CN(C)C(=O)CC1CC2(CCN(C(=O)N(C)C)CC2)Oc2ccccc21` (stereo not given), the Percent Effect was determined as 1.07%.

On to `Cc1noc(C)c1C(=O)NCC(C)N(C)C` (stereo not given), for which the Percent Effect was determined as 3.96%.

In the case of `COc1ccc2c(c1)CC(NC(=O)NCc1cccs1)CO2` (stereo not given), the Percent Effect was determined as 2.12%.

As for `Cc1cc(C)n(CC2CCCN2C(=O)c2ccc3c(c2)nnn3C)n1` (stereo not given), the Percent Effect stood at 3.23%.

Turning to `O=C1[C@@H]2CCN(Cc3ccoc3)C[C@@H]2OCCN1Cc1cccnc1`, the Percent Effect is 4.25%.

Consider `CCc1nnc(CN(C)c2nc(C(C)C)nc3c2cnn3C)o1`, for which the Percent Effect was -2.1%.

Regarding `CCOC(=O)NC(CNC(=O)CCc1ccccn1)CC(C)C` (stereo not given), the Percent Effect was -5.38%.

Turning to `CC(C)c1nn(C)c(N(C)C)c1CNCCC(=O)NC1CCCC1`, the Percent Effect turned out to be 7.39%.

As to `Cc1cnn(CC2CCCN2C(=O)c2cnc3n[nH]c(C)c3c2)c1` (stereo not given), the Percent Effect came to 3.12%.

`O=C(c1ccnnc1)N1C[C@H]2CCC[C@@]2(COCC2CCOCC2)C1`: the Percent Effect was -1.08%.

`Cc1nccn1CC1CCCN1S(=O)(=O)Cc1ccccc1` (stereo not given): the Percent Effect is 2.46%.

Take `CC(C)c1n[nH]c(C2CN(C(=O)CCn3ccccc3=O)CCO2)n1` (stereo not given): the Percent Effect worked out at 3.12%.

Consider `Cc1ccc(C(NC(=O)CC2CCN(C(C)C)CC2)C(=O)O)cc1` (stereo not given), for which the Percent Effect is 2.65%.

With `c1ccc(-c2nnn3c2COC(CNCC2CCOCC2)C3)cc1` (stereo not given), the Percent Effect was found to be 7.45%.

Turning to `O=C(c1cncc(N2CCC3(CCNCC3)CC2)n1)N1CCCC1`, the Percent Effect came out at 7.1%.

As to `Cc1cc(NC(=O)NCCc2cccs2)n(C)n1`, the Percent Effect is 0%.

As for `Cc1nc(-c2ccco2)ccc1C(=O)N1CCCC1Cn1cccn1` (stereo not given), the Percent Effect was found to be 4.17%.

Regarding `CCOCC1CN(C(=O)CS(C)(=O)=O)Cc2cnn(C)c21` (stereo not given), the Percent Effect was 2.08%.

Consider `O=C1CC(c2ccccc2F)c2c(n3ccsc3nc2=O)N1` (stereo not given), for which the Percent Effect was 4.23%.

Consider `O=C(c1cccnc1-n1cccn1)N1CCN(CC2CC2)CC1`, for which the Percent Effect came to 4.76%.

With `COc1cc(C(=O)N(Cc2cnn(C)c2)C(C)C)ccc1OCC(N)=O`, the Percent Effect amounted to 0.493%.

On to `Cc1nn(C)c(C)c1C1CCCN1CC(=O)NC(C1CC1)C1CC1` (stereo not given), for which the Percent Effect is 5.42%.

Consider `Cc1nc(C2CCCN(C(=O)c3cccc4c3OCO4)C2)no1` (stereo not given), for which the Percent Effect was determined as 4.17%.

As for `COCCNC(=O)C(C)n1cc(Br)cn1` (stereo not given), the Percent Effect worked out at 9.68%.

`Cc1nc(CN2CCOC(c3nc(C(C)C)n[nH]3)C2)oc1C` (stereo not given): the Percent Effect turned out to be 3.45%.

A further assay addresses T1, Tyrosyl-tRNA synthetase, putative (Trypanosoma cruzi (strain CL Brener)). As to the kind of experiment: Trypanosoma cruzi tyrosyl tRNA synthetase (TcYRS) SOP. It is filed as functional. The arrangement: scale not given: direction of the effect not stated beside the values. The settings on record: 30 µM.
With `Cc1ccc2c(c1)CN(C(=O)C1CCCCC1)C(CN(C)C)CO2` (stereo not given), the Percent Effect was determined as 9.09%.

`O=C(O)c1cc2c(nc1O)CC(c1cccs1)CC2=O` (stereo not given): the Percent Effect is -20.5%.

Consider `Cc1nc(N2CCCC2)nc2c1CCN(C(=O)C1CCCC1)CC2`, for which the Percent Effect stood at 10.3%.

On to `Cc1ccc(CC(=O)NCCCNS(C)(=O)=O)cc1`, for which the Percent Effect is 15.2%.

Consider `CSCC(CCO)NC(=O)Nc1cc(C)ccc1C` (stereo not given), for which the Percent Effect was found to be 5%.

`COC(=O)c1sccc1S(=O)(=O)N1CCC(Oc2ncccc2Cl)CC1`: the Percent Effect was -20%.

As for `Cc1cc(-c2cnn(CCNC(=O)C3CCCO3)c2C2CC2)on1` (stereo not given), the Percent Effect was found to be 11.7%.

With `Cc1ccc(NS(=O)(=O)CC2=NC(=O)n3cccc3C2=O)cc1`, the Percent Effect is -17.9%.

In the case of `CCS(=O)(=O)N1CCc2ccc(NC(=O)Nc3ccc(F)cc3F)cc21`, the Percent Effect was determined as 6.41%.

On to `Cc1csc(C2CCCN(C(=O)c3cnc[nH]3)C2)n1` (stereo not given), for which the Percent Effect turned out to be 18.5%.

For `O=C(c1ccc[nH]1)N1CCc2c(COCC3CC3)cncc2C1`, the Percent Effect amounted to 12.8%.

For the compound `CC(C)c1nn(C)c(N(C)C)c1CNCc1ccccc1CN(C)C`, the Percent Effect was 7.32%.

Regarding `c1ccc(-c2noc(CN3CCC(c4ccn[nH]4)CC3)n2)cc1`, the Percent Effect is 14.6%.

For the compound `Cc1ccc(C)c(NC(=O)N(C)Cc2cnn(C)c2)c1`, the Percent Effect worked out at 16.1%.

Take `COc1ccc(CN(Cc2cncn2C)CC2CCCO2)cc1OC` (stereo not given): the Percent Effect is 11.7%.

As to `CN(C)C(=O)CC1CC2(CCN(C(=O)N(C)C)CC2)Oc2ccccc21` (stereo not given), the Percent Effect is 6.17%.

For `Cc1noc(C)c1C(=O)NCC(C)N(C)C` (stereo not given), the Percent Effect came out at 13.4%.

Turning to `COc1ccc2c(c1)CC(NC(=O)NCc1cccs1)CO2` (stereo not given), the Percent Effect stood at 8.97%.

Regarding `Cc1cc(C)n(CC2CCCN2C(=O)c2ccc3c(c2)nnn3C)n1` (stereo not given), the Percent Effect is 7.5%.

Take `O=C1[C@@H]2CCN(Cc3ccoc3)C[C@@H]2OCCN1Cc1cccnc1`: the Percent Effect came to 1.28%.

As for `CCc1nnc(CN(C)c2nc(C(C)C)nc3c2cnn3C)o1`, the Percent Effect is 2.56%.

Take `CCOC(=O)NC(CNC(=O)CCc1ccccn1)CC(C)C` (stereo not given): the Percent Effect came to 3.7%.

On to `CC(C)c1nn(C)c(N(C)C)c1CNCCC(=O)NC1CCCC1`, for which the Percent Effect is 23.5%.

In the case of `Cc1cnn(CC2CCCN2C(=O)c2cnc3n[nH]c(C)c3c2)c1` (stereo not given), the Percent Effect came to 20.2%.

Turning to `O=C(c1ccnnc1)N1C[C@H]2CCC[C@@]2(COCC2CCOCC2)C1`, the Percent Effect was 5.13%.

As for `Cc1nccn1CC1CCCN1S(=O)(=O)Cc1ccccc1` (stereo not given), the Percent Effect was determined as 3.8%.

Take `CC(C)c1n[nH]c(C2CN(C(=O)CCn3ccccc3=O)CCO2)n1` (stereo not given): the Percent Effect was 7.59%.

`Cc1ccc(C(NC(=O)CC2CCN(C(C)C)CC2)C(=O)O)cc1` (stereo not given): the Percent Effect is 9.76%.

As for `c1ccc(-c2nnn3c2COC(CNCC2CCOCC2)C3)cc1` (stereo not given), the Percent Effect was determined as 19.2%.

With `O=C(c1cncc(N2CCC3(CCNCC3)CC2)n1)N1CCCC1`, the Percent Effect was determined as 21%.

As to `Cc1cc(NC(=O)NCCc2cccs2)n(C)n1`, the Percent Effect came out at 5.13%.

For `Cc1nc(-c2ccco2)ccc1C(=O)N1CCCC1Cn1cccn1` (stereo not given), the Percent Effect turned out to be 0%.

As for `CCOCC1CN(C(=O)CS(C)(=O)=O)Cc2cnn(C)c21` (stereo not given), the Percent Effect was determined as 2.5%.

As to `O=C1CC(c2ccccc2F)c2c(n3ccsc3nc2=O)N1` (stereo not given), the Percent Effect is 12.8%.

As to `O=C(c1cccnc1-n1cccn1)N1CCN(CC2CC2)CC1`, the Percent Effect is 0%.

Turning to `COc1cc(C(=O)N(Cc2cnn(C)c2)C(C)C)ccc1OCC(N)=O`, the Percent Effect was determined as 6.17%.

Turning to `Cc1nn(C)c(C)c1C1CCCN1CC(=O)NC(C1CC1)C1CC1` (stereo not given), the Percent Effect is 11.1%.

Consider `Cc1nc(C2CCCN(C(=O)c3cccc4c3OCO4)C2)no1` (stereo not given), for which the Percent Effect is 10.1%.

In the case of `COCCNC(=O)C(C)n1cc(Br)cn1` (stereo not given), the Percent Effect turned out to be 16.1%.

For `Cc1nc(CN2CCOC(c3nc(C(C)C)n[nH]3)C2)oc1C` (stereo not given), the Percent Effect was found to be 8.86%.
